From PubChem BioAssay (EPA / NIEHS)
Inconclusive results are not listed. Active and inactive are the calls of the source. The calls were made as follows: active = hit-call score of the fitted dose curve at least 0.9, where 1 is the maximum; inconclusive = response in the unintended direction; inactive = score below 0.9.

Test system: not listed separately
Assay: ATG_M_06_TRANS: Attagene TRANS-FACTORIAL HepG2 Assay for M06 Transcription Factor (Internal Marker) (AID 2282983);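 also: reporter transcript level by RT-PCR then capillary electrophoresis fluorescence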
Conditions: HepG2 Attagene TRANS M06 internal marker reporter
Procedure, shortened: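 HepG2 cells transiently transfected with GAL4-UAS multiple reporter units, dosed 24 h. Reporter RNA reverse-transcribed, PCR-amplified, 6-FAM-labeled, HpaI-digested and quantified by capillary electrophoresis; this internal-marker signal fitted upward relative to DMSO.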

SMILES | outcome
CCOC(=O)[C@@H](C)Oc1ccc(Oc2nc3ccc(Cl)cc3o2)cc1 | inactive
CSc1c(Cl)c(Cl)c(Cl)c(Cl)c1Cl | inactive
CC(C)(C)OC(=O)c1ccc(O)cc1 | inactive
CCCCCCCCCCCCN1CCCCCC1=O | inactive
Cc1cc(CCC(=O)OCCOCCOCCOC(=O)CCc2cc(C)c(O)c(C(C)(C)C)c2)cc(C(C)(C)C)c1O | inactive
C=CC(C)(O)CCC=C(C)C (stereo unspecified) | inactive
CCCCC(CC)COC(=O)c1ccc(O)cc1 (stereo unspecified) | inactive
CCc1cc(Cc2cc(CC)cc(C(C)(C)C)c2O)c(O)c(C(C)(C)C)c1 | inactive
O=C(Nc1ccc([N+](=O)[O-])cc1)Nc1ccc([N+](=O)[O-])cc1 (tested in a mixture with another compound) | inactive
O=C(Nc1ccc2c(c1)Cc1ccccc1-2)C(F)(F)F | inactive
COC(=O)c1ccc(OC)cc1 | inactive
CCCCCCC(O)CCCCCCCCCCC(=O)O (stereo unspecified) | inactive
O=C(O)COCC(=O)O | inactive
OCc1cccc(Oc2ccccc2)c1 | inactive
CN(C)CCOC(C)(c1ccccc1)c1ccccn1 (stereo unspecified) | inactive
COS(=O)(=O)O | inactive
[Cl][Au]([Cl])[Cl] | inactive
O=C(O)CCCCCCCCC(=O)O | inactive
Oc1ccc2cc(SSc3ccc4cc(O)ccc4c3)ccc2c1 | inactive
CC(C)(C)C1=CC(=O)C(C(C)(C)C)=CC1=O | inactive
CC(C)C[C@H](NC(=O)OCC1c2ccccc2-c2ccccc21)C(=O)O | inactive
O=[N+]([O-])c1ccc(O)cc1C(F)(F)F | inactive
O=C(O)c1ccc(O)cc1 | inactive
CC1C2CC(CC2C2CCCC(O)C2)C1(C)C (stereo unspecified) | inactive
CC1(C)C2=CCCC(C)(C)[C@]23CC[C@H]1C3 | inactive
OCc1ccc(Cl)cc1Cl | inactive
CCOC(=O)CN | inactive
CCCCCCC(C)Nc1ccc(Nc2ccccc2)cc1 (stereo unspecified) | inactive
CC/C=C\CC/C=C/CO | inactive

Test system: not listed separately
Assay: ATG_M_32_TRANS: Attagene TRANS-FACTORIAL HepG2 Assay for M32 Transcription Factor (Internal Marker) (AID 2282984);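 also: transcript level of a background control reporter unit measured by RT-PCR and capillary electrophoresis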
Conditions: HepG2 Attagene TRANS M32 internal marker reporter
Procedure, shortened: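 Measures reporter mRNA induction in human HepG2 liver cells after 24 h chemical treatment. Transcripts from transiently transfected GAL4-UAS reporter units are amplified, fluorescently labelled and sized by capillary electrophoresis; gain of signal relative to DMSO.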

SMILES | outcome
CCOC(=O)[C@@H](C)Oc1ccc(Oc2nc3ccc(Cl)cc3o2)cc1 | inactive
CCCCCCCCCCCCCCCC(=O)OC/C=C(C)/C=C/C=C(C)/C=C/C1=C(C)CCCC1(C)C | inactive
CSc1c(Cl)c(Cl)c(Cl)c(Cl)c1Cl | inactive
C[C@H]1C[C@@H](O)CC(C)(C)C1 | inactive
Cc1ccc(S(=O)(=O)Oc2ccc(N=Nc3ccc(-c4ccc(N=Nc5c(O)ccc6cc(S(=O)(=O)O)cc(S(=O)(=O)O)c56)c(C)c4)cc3C)cc2)cc1 | inactive
Cc1cc(CCC(=O)OCCOCCOCCOC(=O)CCc2cc(C)c(O)c(C(C)(C)C)c2)cc(C(C)(C)C)c1O | inactive
C=CC(C)(O)CCC=C(C)C (stereo unspecified) | inactive
C[Si](C)(C)O[Si](C)(C)C | inactive
CCCCC(CC)COC(=O)c1ccc(O)cc1 (stereo unspecified) | inactive
CN(C)CCOc1ccc(/C(=C(/CCCl)c2ccccc2)c2ccccc2)cc1 | inactive
Nc1ccc2cc(S(=O)(=O)O)cc(O)c2c1N=Nc1ccccc1C(F)(F)F | inactive
O=C(Nc1ccc([N+](=O)[O-])cc1)Nc1ccc([N+](=O)[O-])cc1 (tested in a mixture with another compound) | inactive
O=C(Nc1ccc2c(c1)Cc1ccccc1-2)C(F)(F)F | inactive
COC(=O)c1ccc(OC)cc1 | inactive
CCCCCCC(O)CCCCCCCCCCC(=O)O (stereo unspecified) | inactive
OCc1cccc(Oc2ccccc2)c1 | inactive
CN(C)CCOC(C)(c1ccccc1)c1ccccn1 (stereo unspecified) | inactive
[Cl][Au]([Cl])[Cl] | inactive
Oc1ccc2cc(SSc3ccc4cc(O)ccc4c3)ccc2c1 | inactive
COc1ccc(CCC(C)=O)cc1 | inactive
O=[N+]([O-])c1ccc(O)cc1C(F)(F)F | inactive
O=C(O)c1ccc(O)cc1 | inactive
CC1C2CC(CC2C2CCCC(O)C2)C1(C)C (stereo unspecified) | inactive
CC1(C)C2=CCCC(C)(C)[C@]23CC[C@H]1C3 | inactive
CC1(C)COCN1 | inactive
CC/C=C\CC/C=C/CO | inactive

Biological target: Nuclear receptor subfamily 4 group A member 2 (Homo sapiens) (UniProt P43354)
Assay: ATG_NURR1_TRANS: Attagene TRANS-FACTORIAL HepG2 Assay for human Nuclear Receptor Related Protein 1 (NURR1) (AID 2282985)
Conditions: HepG2 Attagene TRANS reporter, mRNA readout
Procedure, shortened: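 Transient transfection of HepG2, human liver cells, with multiple GAL4-UAS reporter transcription units. Cells dosed 24 h, RNA isolated, reverse-transcribed, PCR-amplified, FAM-labelled, HpaI-digested, sized by capillary electrophoresis. DMSO served as negative control.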

Nuclear receptor subfamily 4 group A member 2 (Homo sapiens), sequence (P43354 whole entry, looked up): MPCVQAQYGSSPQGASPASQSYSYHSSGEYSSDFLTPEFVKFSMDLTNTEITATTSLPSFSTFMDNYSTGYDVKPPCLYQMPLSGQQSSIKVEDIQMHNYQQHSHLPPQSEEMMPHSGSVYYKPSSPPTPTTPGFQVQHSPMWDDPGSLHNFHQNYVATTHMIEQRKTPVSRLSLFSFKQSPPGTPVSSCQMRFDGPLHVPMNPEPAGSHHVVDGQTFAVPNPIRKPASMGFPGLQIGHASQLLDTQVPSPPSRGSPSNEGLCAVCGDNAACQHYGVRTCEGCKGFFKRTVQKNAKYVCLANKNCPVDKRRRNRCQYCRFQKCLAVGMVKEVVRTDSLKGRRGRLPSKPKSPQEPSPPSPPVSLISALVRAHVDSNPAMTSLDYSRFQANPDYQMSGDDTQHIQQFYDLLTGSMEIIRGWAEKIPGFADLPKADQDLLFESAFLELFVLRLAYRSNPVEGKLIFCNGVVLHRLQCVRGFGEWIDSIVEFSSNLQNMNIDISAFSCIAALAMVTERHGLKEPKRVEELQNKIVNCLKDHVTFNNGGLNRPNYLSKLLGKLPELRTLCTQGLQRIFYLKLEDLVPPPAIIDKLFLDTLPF

SMILES | outcome | AC50
CCOC(=O)[C@@H](C)Oc1ccc(Oc2nc3ccc(Cl)cc3o2)cc1 | inactive | –
CSc1c(Cl)c(Cl)c(Cl)c(Cl)c1Cl | – | 26.9 µM (active)
CC(C)(C)OC(=O)c1ccc(O)cc1 | inactive | –
Cc1cc(S(=O)(=O)O)ccc1N=Nc1c(O)ccc2ccccc12 | inactive | –
C[C@H]1C[C@@H](O)CC(C)(C)C1 | inactive | –
Cc1ccc(S(=O)(=O)Oc2ccc(N=Nc3ccc(-c4ccc(N=Nc5c(O)ccc6cc(S(=O)(=O)O)cc(S(=O)(=O)O)c56)c(C)c4)cc3C)cc2)cc1 | inactive | –
Cc1cc(CCC(=O)OCCOCCOCCOC(=O)CCc2cc(C)c(O)c(C(C)(C)C)c2)cc(C(C)(C)C)c1O | inactive | –
C=CC(C)(O)CCC=C(C)C (stereo unspecified) | inactive | –
CCCCC(CC)COC(=O)c1ccc(O)cc1 (stereo unspecified) | inactive | –
CN(C)CCOc1ccc(/C(=C(/CCCl)c2ccccc2)c2ccccc2)cc1 | inactive | –
Nc1ccc2cc(S(=O)(=O)O)cc(O)c2c1N=Nc1ccccc1C(F)(F)F | inactive | –
O=C(Nc1ccc2c(c1)Cc1ccccc1-2)C(F)(F)F | inactive | –
CCCCCCC(O)CCCCCCCCCCC(=O)O (stereo unspecified) | inactive | –
[Cl][Au]([Cl])[Cl] | inactive | –
CC(C)(C)C1=CC(=O)C(C(C)(C)C)=CC1=O | – | 74 µM (active)
O=[N+]([O-])c1ccc(O)cc1C(F)(F)F | inactive | –
O=C(O)c1ccc(O)cc1 | inactive | –
CC1C2CC(CC2C2CCCC(O)C2)C1(C)C (stereo unspecified) | inactive | –
CC1(C)C2=CCCC(C)(C)[C@]23CC[C@H]1C3 | inactive | –
CCCCCCC(C)Nc1ccc(Nc2ccccc2)cc1 (stereo unspecified) | – | 39.5 µM (active)
CC/C=C\CC/C=C/CO | inactive | –
